Here are results for 10 compounds from PubChem BioAssay (Tox21).

Inconclusive results are not listed. Calls of active or inactive are those of the source. Unless noted, the call rests on the fitted dose curve; in most records, active means well fitted curve in the direction sought with a large enough effect in the repeat runs; inconclusive means weak or mixed curves; inactive means no such curve, though single readings can be large; an effect the other way counts as inactive or inconclusive.

Test [1] is described as follows: qHTS assay to identify small molecule agonists of the vitamin D receptor (VDR) signaling pathway - cell viability counter screen (AID 743224). Further: series mostly up to about 63 µM; nearly all actives have a fitted effect of over 50% in size. The essentials: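 Here cell health was gauged by luminescent ATP detection (CellTiter-Glo, 30 min RT) in VDR-bla cells that had been incubated with test compounds for 16 h at 37C and 5% CO2.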
On the technique in general: Quantitative high-throughput screening tests each substance at several concentrations.

A short description of test [2]: qHTS assay to identify small molecule antagonists of the vitamin D receptor (VDR) signaling pathway - cell viability counter screen (AID 743225). Further: nearly all actives have a fitted effect of over 50% in size. The procedure, abridged: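 Luminescent cell viability (CellTiter-Glo) in VDR-bla HEK 293T cells after 16 h compound exposure at 37C in the presence of 3 nM final 1-alpha,25-dihydroxy vitamin D3.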
Test [3] can be described thus: qHTS assay to identify small molecule agonists of the NFkB signaling pathway (AID 1159509; active means well fitted curve in the direction sought with a large enough effect in the signal ratio in the repeat runs, not every such curve was filed as active; the % refers to the signal ratio; further: series mostly up to about 61 µM). The procedure, abridged:
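NFkB-bla ME-180 cells with a beta-lactamase reporter under an NF-kB response element were plated overnight, treated with compounds in DMSO for 5 hr at 37 C, then loaded with FRET substrate for 1.5 hr at room temperature.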

Test [4] is described as follows: qHTS assay to identify small molecule agonists of the NFkB signaling pathway - cell viability counter screen (AID 1159515; calls by dose curve; further: series mostly up to about 61 µM; nearly all actives have a fitted effect of over 55% in size). The essentials: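 5 hr compound treatment of NFkB-bla ME-180 cells (2,000/well, seeded overnight beforehand), followed by reporter substrate for 1.5 hr. CellTiter-Glo added afterward; luminescence after 30 min RT.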
Test [5] can be described thus: qHTS assay to identify small molecule agonists of the endoplasmic reticulum stress response signaling pathway (AID 1159516; active means well fitted activation curve with a large enough effect in the signal ratio in the repeat runs, not every such curve was filed as active; the % refers to the signal ratio). The essentials: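 Reporter HeLa cells (ESRE-beta-lactamase) underwent 5 hr compound incubation at 37 C and 5% CO2 in quantitative HTS format. Detection followed 2 hr of FRET substrate loading at room temperature.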
Test [6] is described as follows: qHTS assay to identify small molecule antagonists of the retinoid-related orphan receptor gamma (ROR-gamma) signaling pathway - cell viability counter screen (AID 1159520). Further: nearly all actives have a fitted effect of over 50% in size. The procedure, abridged:
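Tet-on ROR gamma CHO cells were given compounds for 2 hr, then doxycycline hyclate at 1 uM final, and incubated 16 hr at 37 C. Viability was measured as ATP content by CellTiter-Glo luminescence.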

For test [7], the target named is Nuclear receptor ROR-gamma (Homo sapiens) (UniProt P51449). In words: qHTS assay to identify small molecule antagonists of the retinoid-related orphan receptor gamma (ROR-gamma) signaling pathway (AID 1159521;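 further: CHO cells with doxycycline inducible ROR-gamma driving an RORE luciferase reporter; top concentration of the series differs between compounds; nearly all actives have a fitted effect of over 50% in size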). The essentials: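 CHO cells expressing RORγ under a TET-on promoter, luciferase under RORE control. Dox 1 uM final, 16 h; compounds added 2 h prior. Luminescence decrease measured.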

The nature of test [8]: qHTS assay to identify small molecule agonists of the AP-1 signaling pathway - cell viability counter screen (AID 1159525; calls by dose curve; further: nearly all actives have a fitted effect of over 55% in size). The essentials:
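AP-1-bla ME-180 cells in Opti-MEM with 0.5% dialyzed FBS, compound exposure 5 h at 37 C in 15-point titration. Viability read in the same wells as ATP content by CellTiter-Glo luminescence, normalised to tetra-n-octylammonium bromide and DMSO controls.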

A short description of test [9]: qHTS assay to identify small molecule agonists of the AP-1 signaling pathway (AID 1159526; calls by dose curve).
A short description of test [10]: qHTS assay to identify small molecule agonists of the RXR signaling pathway - cell viability counter screen (AID 1159529). The essentials:
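Same-well viability check after the LiveBLAzer FRET read: CellTiter-Glo added, luminescence measured after 30 min at room temperature. Reporter HEK 293T cells had been treated with compounds for 16 hr following a 5 hr preincubation.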

A short description of test [11]: qHTS assay to identify small molecule antagonists of the retinoid acid receptor (RAR) signaling pathway - cell viability counter screen (AID 1159551). Further: nearly all actives have a fitted effect of over 35% in size. The procedure, abridged: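 Seed C3RL4 cells; next day add compound, then retinol to 1 uM final; incubate 6 h at 37 C; add CellTiter-Glo; read luminescence after 30 min at RT.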
A short description of test [12]: qHTS assay to identify small molecule antagonists of the estrogen related receptor (ERR) signaling pathway - cell viability counter screen (AID 1224818).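 Further: series mostly up to about 46 µM; viability measured after 17.5 h of compound exposure.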 The essentials: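 In the same ERR cell assay, compound-treated wells (17.5 h, 37 C) were multiplexed with a fluorogenic viability reagent, CellTiter-Fluor, read after 30 min to flag cytotoxic substances.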
A short description of test [13]: qHTS assay to identify small molecule antagonists of the estrogen related receptor signaling pathway with the pleiotropic PPARgamma coactivator (PGC) cell viability counter screen (AID 1224822; further: series mostly up to about 46 µM). The procedure, abridged: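 Compounds in DMSO, with positive and negative controls, were applied to PGC/ERR cells (2,000/well) and left 17.5 h at 37 C before CellTiter-Fluor detection.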

A short description of test [14]: qHTS assay to identify small molecule agonists of the retinoic acid receptor (RAR) signaling pathway (AID 1159553). Further: potency means the concentration at half of the fitted maximal effect. The procedure, abridged:
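Activation of retinol signaling was monitored via a RARE luciferase reporter in C3RL4 cells. After 6 hr compound treatment at 37 C, detection reagent was added for 30 min at room temperature before luminescence reading.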

Test [15] concerns the target Retinoic acid receptor RXR-alpha (Homo sapiens) (UniProt P19793). Briefly: qHTS assay to identify small molecule agonists of the RXR signaling pathway (AID 1159527; calls by dose curve; further: nearly all actives have a fitted effect of over 35% in size). The essentials:
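Beta-lactamase reporter assay, agonist format. Engineered HEK 293T line, charcoal-stripped FBS at 2%, overnight (16 hr) exposure, fluorescence at 460 and 530 nm after 405 nm excitation.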

A short description of test [16]: qHTS assay to identify small molecule antagonists of the retinoic acid receptor (RAR) signaling pathway (AID 1159552; further: nearly all actives have a fitted effect of over 50% in size). The essentials: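 Readout: luciferase luminescence, 30 min post-reagent at RT. Setup: C3RL4 RARE reporter cells, compounds plus retinol 1 uM final, 6 hr incubation at 37 C and 5% CO2.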

Sequence of Retinoic acid receptor RXR-alpha (Homo sapiens) (P19793 whole entry, looked up): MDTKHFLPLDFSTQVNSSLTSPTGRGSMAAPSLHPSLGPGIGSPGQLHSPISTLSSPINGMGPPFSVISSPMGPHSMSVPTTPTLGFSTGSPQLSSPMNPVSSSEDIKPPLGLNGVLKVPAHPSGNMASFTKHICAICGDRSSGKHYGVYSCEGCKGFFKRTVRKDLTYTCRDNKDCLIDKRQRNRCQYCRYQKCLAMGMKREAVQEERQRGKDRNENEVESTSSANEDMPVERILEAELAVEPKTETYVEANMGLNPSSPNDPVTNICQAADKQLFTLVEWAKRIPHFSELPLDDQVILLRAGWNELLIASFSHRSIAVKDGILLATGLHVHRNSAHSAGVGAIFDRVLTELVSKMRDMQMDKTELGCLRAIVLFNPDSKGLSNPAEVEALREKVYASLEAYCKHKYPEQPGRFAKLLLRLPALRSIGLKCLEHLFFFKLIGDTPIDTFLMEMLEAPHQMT

Turning to `CCN(CC)CCNC(=O)c1cc(Cl)c(N)cc1OC`, the Potency result in test [1], in test [2], in [4], in [5], in test [6] and in [7] was “inactive” throughout. The Potency result in test [8], in test [10] and in test [11] was “inactive” throughout. Also, the outcome in test [3], in test [9], in test [12] and in [13] was inactive.

As to `COc1ccc(-c2cc(C(F)F)nn2-c2ccc(S(N)(=O)=O)cc2)cc1F`, the Potency entry in test [2], in test [4], in test [5], in test [6], in test [7] and in test [8] was “inactive” in each case. Moreover, the Potency result in test [10] and in test [14] was “inactive” in each case. For the same compound, the compound was classed as inactive in test [3] and in [9].

Regarding `O=[N+]([O-])c1ccc2ncccc2c1`, the Potency entry in test [1], in test [2], in test [4], in [5], in test [6] and in test [7] was “inactive” each time. For the same compound, the Potency entry in test [8], in test [10], in test [11] and in test [14] was “inactive” throughout. For the same compound, the compound was called inactive in test [3] and in test [9].

In the case of `O=C(Nc1ccc(C(=O)O)c(O)c1)c1ccccc1`, the Potency entry in test [1], in test [2], in test [4], in test [5], in test [6] and in test [7] was “inactive” throughout. Besides, the Potency result in test [8], in [15] and in test [10] was “inactive” each time. Moreover, the call in test [3] and in [9] was inactive.

On to `c1ccc(CCCc2ccncc2)cc1`, for which the Potency entry in test [1], in test [2], in [4], in [5], in test [6] and in test [7] was “inactive” throughout. Moreover, the Potency entry in test [8], in test [10], in test [11] and in [16] was “inactive” throughout. The outcome in test [3] and in test [9] was inactive. The Potency in [14] was 68.6 µM (active).

In the case of `COc1ccc(C(=O)NCc2ccc(OCCN(C)C)cc2)cc1OC`, the Potency result in test [1], in test [2], in [4], in [5], in [6] and in test [7] was “inactive” each time. The Potency result in test [8], in test [15], in [10] and in test [11] was “inactive” each time. Besides, the compound was classed as inactive in test [3] and in test [9].

With `CC(C)(O)c1coc(S(=O)(=O)NC(=O)Nc2c3c(cc4c2CCC4)CCC3)c1`, the Potency entry in test [1], in test [2], in [4], in test [5], in [6] and in [7] was “inactive” in each case. The Potency entry in test [8] and in test [16] was “inactive” in each case. In addition, the compound was classed as inactive in test [3] and in [9].

`CCSC(=O)N(CC)CC`: the Potency entry in [2], in test [4], in test [5], in [6], in test [7] and in test [8] was “inactive” in each case. Besides, the Potency result in [15], in [10] and in test [11] was “inactive” each time. The call in test [3] and in test [9] was inactive.

As to `CC(=O)N[C@@H](Cc1ccc(O)cc1)C(=O)O`, the Potency result in test [1], in test [2], in test [4], in test [5], in test [6] and in [7] was “inactive” in each case. The Potency entry in [8], in [15], in test [10], in test [16] and in test [14] was “inactive” in each case. In addition, the compound was classed as inactive in test [3] and in test [9].

Consider `CC1CCc2nccnc21` (stereo not drawn), for which the Potency entry in test [1], in [2], in test [4], in test [5], in test [6] and in [7] was “inactive” each time. In addition, the Potency result in test [8], in test [10], in [11], in [16] and in test [14] was “inactive” each time. Also, the result in test [3] and in test [9] was inactive.
